The whole screen tested about 65,000 compounds, of which about 2,100 (3.2%) showed an effect of 50% or more. The median lay at about -52%. Only a selection was taken, and strong results are over-represented in it overall.

Among the data in ChEMBL document CHEMBL4513216, “Probing the Open Global Health Chemical Diversity Library for Multistage-Active Starting Points for Next-Generation Antimalarials” (ACS Infect Dis, 2020) are INHIBITION values, retold here.

The subject of the assay is Plasmodium falciparum. Nature of the assay: Screen against P. falciparum Asexual Blood Stage (ABS), at 5uM. Type of assay: functional, Dd2. The following applies: tested at 5 uM.
Take `NC(=O)C1CCN(c2nccc(-c3c[nH]nc3C3CCCCC3)n2)CC1`: the INHIBITION was 16.3%.

For `Cc1nn(C)c(C)c1C1CCCN1C(=O)c1ccc2nnc(C)n2c1` (stereo not given), the INHIBITION is listed as -60.9%.

Turning to `O=C(NC1CCCC1)c1cc2c(s1)CCN2C(=O)c1ccccc1`, the INHIBITION is given as -63.7%.

On to `CCN1CCCC(O)(CN(C)Cc2c(C)nn(C)c2C)C1` (stereo not given), for which the INHIBITION is reported as -105%.

Consider `CN(C)CC1(O)CCCN(C(=O)CCn2cc(Cl)cn2)C1` (stereo not given), for which the INHIBITION is -101%.

Turning to `CC1(C)CNC(=O)CN(C(=O)COc2ccccc2)C1`, the INHIBITION is -24.2%.

Take `COCCN1CCN(CC(C)(O)c2cccc(C(F)(F)F)c2)CC1` (stereo not given): the INHIBITION was 20.5%.

`COC[C@]1(O)CCN(C2CCN(c3ccc(F)c(F)c3)CC2)CC1(C)C`: the INHIBITION came out at 63.1%.

Consider `CN(C)C(=O)N1C[C@H]2CC[C@@H](C1)N(C/C=C/c1ccc(F)cc1)C2`, for which the INHIBITION amounted to 57.8%.

With `CN(C)S(=O)(=O)N1CC[C@]2(O)CCN(CCc3cccc(F)c3)C[C@@H]2C1`, the INHIBITION came out at 53.4%.

On to `CN(C)CCN1CCCC12CCCN(Cc1ccco1)C2` (stereo not given), for which the INHIBITION is given as -71.8%.

Consider `Cc1noc(C2CCN(C(=O)c3ccc(NC4CC4)nc3)CC2)n1`, for which the INHIBITION is -9.68%.

Regarding `c1cnc(Nc2cc(CCC3CCNCC3)ccn2)cn1`, the INHIBITION is -32%.

`Cc1cc(CNc2cccc(Cl)c2C)no1`: the INHIBITION was 54.3%.

With `c1ccc(Cc2nnc(CN3CCc4cncnc4C3)o2)cc1`, the INHIBITION was 63.6%.

As to `Cc1nnc2n1CCN(C(C(=O)NC1CC1)c1ccc(F)cc1)C2` (stereo not given), the INHIBITION is recorded as -127%.

On to `CCc1nc(C)c(C(=O)N2C[C@@H](C(=O)O)[C@H](C3CC3)C2)s1`, for which the INHIBITION was -112%.

On to `Clc1cccc(C(CNCc2ccccn2)N2CCOCC2)c1` (stereo not given), for which the INHIBITION is on record as 53.1%.

Turning to `Cc1cc(N2CCCC2)nc(CNS(=O)(=O)Cc2ccccc2)n1`, the INHIBITION was -63.1%.

For the compound `CC(C)CNC(=O)c1nn(C)c(NC(=O)Cc2ccccc2)c1F`, the INHIBITION was determined as -85.1%.

For the compound `Cn1c(=O)c2sccc2n(CC(=O)Nc2cccc(Cl)c2)c1=O`, the INHIBITION turned out to be 59.4%.

With `CC(=O)N1CCN(c2ccccc2CNc2cc(F)cc(F)c2)CC1`, the INHIBITION was 14%.

With `Cc1nc(CN(C)CC2CCCN(CCc3ccc(Cl)cc3)C2)n(C)n1` (stereo not given), the INHIBITION turned out to be 54.3%.

Take `COc1cccc(CCC(=O)N2CCCC(c3nncn3C)C2)c1` (stereo not given): the INHIBITION was -9.28%.

As to `CO[C@@H]1CCN(Cc2nccs2)C[C@@H]1Cc1ccccc1`, the INHIBITION is -9.75%.

As to `Cc1nc(CN2CCCC(NCc3cccc4ccccc34)C2)no1` (stereo not given), the INHIBITION amounted to 58.3%.

Regarding `COc1ccc(C)c(NC(=O)NCc2ncnn2C)c1`, the INHIBITION is reported as -80.2%.

For `O=C(Nc1cnn(Cc2ccc(F)cc2Cl)c1)C1CC1`, the INHIBITION is -0.313%.

Regarding `O=C(NC1CCCN(CCCc2ccccc2)C1)c1ccncc1` (stereo not given), the INHIBITION is -29.1%.

`CN(C)c1ncc(I)c(C2CCCCN2C)n1` (stereo not given): the INHIBITION was 57.8%.

Turning to `CN1CCN(C2CCN(CCOc3cccc(Cl)c3)CC2)C1=O`, the INHIBITION is given as -9.24%.

With `Oc1ccc(CCC2CCCCN2Cc2noc(C3CC3)n2)cc1` (stereo not given), the INHIBITION is -61.9%.

Consider `N#Cc1cn(C2CC2)c(=O)n(CC(O)c2ccccc2C(F)(F)F)c1=O` (stereo not given), for which the INHIBITION was 51%.

`Cc1ccccc1CN1CCCC1c1cncc(Nc2nncs2)n1` (stereo not given): the INHIBITION is -20.5%.

`Cn1nc(CN2CCCN(C3CCCC3)CC2)c2c(Cl)cccc21`: the INHIBITION was found to be 68.9%.

As for `Cn1cc(CN2CC[C@@H]3[C@@H]2CCN3Cc2ccc3c(c2)OCO3)cn1`, the INHIBITION is listed as -88.4%.

On to `COc1ccc(COCC(O)CNC(=O)c2ccncc2)cc1` (stereo not given), for which the INHIBITION is -119%.

With `O=C(Nc1ccncc1)NC1CCN(c2ccccc2OC(F)F)C1` (stereo not given), the INHIBITION was 64.4%.

For the compound `Cc1cc(C(C)C(=O)N2CCCN(Cc3cscn3)CC2)c(C)o1` (stereo not given), the INHIBITION is given as -136%.

Take `COCCN1CCC(NC(=O)Nc2cccc(F)c2)C1` (stereo not given): the INHIBITION is recorded as -54.6%.

As to `CN([C@@H]1CC[C@@H](N2CCOCC2)[C@@H]1O)S(=O)(=O)c1ccccc1`, the INHIBITION is reported as -97.1%.

Consider `O=C1OCCN1CC(=O)N1C[C@@H]2CC[C@H]1CN(Cc1cscn1)C2`, for which the INHIBITION is -150%.

As to `CN(Cc1ccco1)[C@@H]1CN(Cc2ccccn2)C[C@@H]2CCCO[C@@H]21`, the INHIBITION is 31.5%.

In the case of `CCN(C(=O)CN1CCCC1Cc1ccccc1)c1ccccc1` (stereo not given), the INHIBITION amounted to 61.3%.

Regarding `O=C(Cc1ccccn1)N1CCc2c(O)nc(-c3cnccn3)nc2C1`, the INHIBITION is -157%.

As to `CCN1CCOC(CNCc2ccccc2OCc2cccnc2)C1` (stereo not given), the INHIBITION is listed as 28.1%.

Turning to `Fc1cccc(-n2cc(CN3CCCCC3CCn3ccnc3)cn2)c1` (stereo not given), the INHIBITION was 68.9%.

With `Cn1cc(C2CCCN2Cc2csc(-c3ccsc3)n2)cn1` (stereo not given), the INHIBITION is on record as -32.1%.

On to `NCC(=O)N1CCCC1c1nccnc1Nc1ncccn1` (stereo not given), for which the INHIBITION is recorded as -91.6%.

On to `Cc1ccc2c(ccn2CCC(=O)NC[C@@H]2CCCN3CCCC[C@H]23)c1`, for which the INHIBITION is 52%.

For the compound `CNS(=O)(=O)c1ccc(CNC(=O)Nc2cn[nH]c2)cc1`, the INHIBITION was -94.2%.

With `COCCNc1ncnc2c1CCN(C(=O)CC1CCC(=O)N1)CC2` (stereo not given), the INHIBITION was -36%.

Consider `CC(Nc1ccc(C#N)cc1F)c1cccc(S(N)(=O)=O)c1` (stereo not given), for which the INHIBITION is on record as -49.5%.

For the compound `O=C1NCC2(CCCN(Cc3ccc(F)cc3)C2)Oc2ccccc21` (stereo not given), the INHIBITION was -41%.

`CCCC(=O)N(CCCN1CCOCC1)c1nc2c(Cl)cccc2s1`: the INHIBITION is given as -1.93%.

On to `Cc1cnn(CC(C)NCc2csc(-c3ccco3)n2)c1` (stereo not given), for which the INHIBITION is recorded as -84%.

Take `Cc1cc(C)nc(NCCC(=O)Nc2ccc(Cn3cncn3)cc2)n1`: the INHIBITION is reported as -92%.

In the case of `COCCNc1cccc(C2CCCN2)n1` (stereo not given), the INHIBITION was -86.4%.

On to `Cc1ccc(C(=O)N2CCN(Cc3cccs3)CC2)n1C`, for which the INHIBITION is listed as -20.2%.

Consider `c1cnc(-c2noc(C3CN(Cc4ccc5c(c4)CCO5)C3)n2)cn1`, for which the INHIBITION is given as 4.79%.

Regarding `CCCN(CCOC)C(=O)c1cc(Cn2c(C)nc3ccccc32)[nH]n1`, the INHIBITION worked out at -11.8%.

As for `CN(Cc1cccnc1)[C@@H]1CN(Cc2nccn2C)[C@@H]2CCCO[C@H]12`, the INHIBITION is recorded as -13.9%.

As to `CN1CCC(N(C)C[C@H]2CC[C@@H](Cc3cccc(CO)c3)O2)CC1`, the INHIBITION is -125%.

`Cc1cnc(C(=O)N[C@H]2CN(CCS(C)(=O)=O)C[C@@H]2C2CC2)cn1`: the INHIBITION is on record as -47.7%.

For the compound `COc1nn(C)c2c1CCCN(C(=O)c1cccs1)C2`, the INHIBITION is listed as -22.1%.

`COc1nccnc1-c1cc(NC2CCCC2)nc2[nH]ccc12`: the INHIBITION is on record as 18.8%.

On to `CN(CCNC(=O)Nc1ccn(C)n1)Cc1ccc(F)cc1`, for which the INHIBITION is -27.6%.

Consider `c1ncc2c(n1)CN(Cc1nc(-c3ccc4c(c3)OCO4)no1)CC2`, for which the INHIBITION was 21%.

Turning to `O=C(NCCN1CCCC1)c1cc2c(s1)CCN2c1ncccn1`, the INHIBITION is listed as -36.4%.

Consider `Cc1cc(C)cc(C(=O)Nc2cccc(CN3CCCC3C(N)=O)c2)c1` (stereo not given), for which the INHIBITION turned out to be -76.3%.

For `CCCc1cncnc1N1CCC2(CCC(=O)N(C3CCCC3)C2)CC1`, the INHIBITION is 29.3%.

Consider `CC1CN(C)CCN1C(=O)c1ccn(-c2cccc(F)c2)n1` (stereo not given), for which the INHIBITION is -38.4%.

With `COCCOCC(=O)N1C[C@@H]2CC[C@H](Oc3ccccc3Cl)[C@@H]2C1`, the INHIBITION is recorded as -103%.

For `CC(=O)NCCNC(=O)c1cc(COc2ccccc2)[nH]n1`, the INHIBITION is listed as -173%.

For the compound `O=C(O)c1ccc(CC2CCN(Cc3ccc(-c4cc[nH]n4)o3)C2)cc1` (stereo not given), the INHIBITION is given as -200%.
